Results reported in PubChem BioAssay (NCI).
The panel holds about 79,000 compounds, 15% with a hit somewhere; the sample as a whole holds those more often. Active and inactive are the calls of the source. Cut-off read from the data, not from the text of the source: active = growth inhibition above about 70%; inactive = the rest.

How the values were obtained:
[1] = NCI Yeast Anticancer Drug Screen. Data for the mec2-1 strain (AID 157); conditions: S. cerevisiae mec2-1 strain, hits give high values
Procedure, shortened: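 mec2-1 yeast strain, carrying an alteration in DNA damage repair or cell cycle control, was exposed to compounds; growth inhibition was measured relative to vehicle-treated controls.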

[2] = NCI Yeast Anticancer Drug Screen. Data for the sgs1 mgt1 strain (AID 161);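 note: 0% = growth of cultures given vehicle only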; conditions: S. cerevisiae sgs1 mgt1 strain, hits give high values
Procedure, shortened: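 Growth of a repair-deficient yeast mutant was monitored after compound treatment and expressed as inhibition relative to vehicle-treated cultures.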

[3] = NCI Yeast Anticancer Drug Screen. Data for the CLN2oe strain (AID 163);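 note: 0% = growth of vehicle-only control cultures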; conditions: S. cerevisiae CLN2oe strain, hits give high values
Procedure, shortened: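 Yeast cells carrying a defined cell-cycle control alteration were exposed to test compounds. Growth inhibition was scored against vehicle-treated control cultures.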

[4] = NCI Yeast Anticancer Drug Screen. Data for the cln2 rad14 strain (AID 165);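 note: 0% = growth equal to vehicle treated cultures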; conditions: S. cerevisiae cln2 rad14 strain, hits give high values
Procedure, shortened: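 Yeast carrying cln2 and rad14 alterations (cell cycle control and DNA damage repair) were exposed to compounds. Growth inhibition was measured against vehicle-treated controls.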

[5] = NCI Yeast Anticancer Drug Screen. Data for the bub3 strain (AID 167); conditions: S. cerevisiae bub3 mutant strain, hits give high values
Procedure, shortened: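 Steps: expose the mutant yeast strain to compound; grow alongside vehicle-treated cultures; measure growth; express inhibition against the vehicle cultures.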

[6] = NCI Yeast Anticancer Drug Screen. Data for the wt2 strain (AID 169);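 note: 0% = growth of vehicle-treated yeast cultures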; conditions: S. cerevisiae wt2 strain growth inhibition, hits give high values
Procedure, shortened: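 Yeast cells were exposed to test compounds, and growth inhibition was measured relative to vehicle-treated controls.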

[7] = NCI Yeast Anticancer Drug Screen. Data for the mlh1 strain (AID 171);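 note: 0% = growth of vehicle-treated control cultures of the same strain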; conditions: S. cerevisiae mlh1 strain growth inhibition, hits give high values
Procedure, shortened: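 Yeast carrying a defined genetic alteration in DNA damage repair or cell cycle control were exposed to test compounds. Growth inhibition was measured relative to vehicle-treated controls.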

[8] = NCI Yeast Anticancer Drug Screen. Data for the sgs1 strain (AID 173);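 note: 0% = growth of vehicle-only control cultures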; conditions: S. cerevisiae sgs1 mutant, hits give high values
Procedure, shortened: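 Yeast mutant strains carrying defined defects in DNA damage repair or cell cycle control were exposed to test compounds. Growth inhibition was scored against vehicle-treated controls.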

[9] = NCI Yeast Anticancer Drug Screen. Data for the mlh1 rad18 strain (AID 175); conditions: S. cerevisiae mlh1 rad18 strain growth inhibition, hits give high values
Procedure, shortened: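 Growth inhibition of the yeast strain was measured after compound exposure and expressed relative to vehicle-treated controls. The strain carries defined defects in DNA damage repair.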

[10] = NCI Yeast Anticancer Drug Screen. Data for the rad18 strain (AID 177); conditions: S. cerevisiae rad18 mutant growth inhibition, hits give high values
Procedure, shortened: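 Yeast carrying a defined DNA damage repair alteration were exposed to compounds. Growth inhibition was expressed relative to vehicle-treated controls.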

[11] = NCI Yeast Anticancer Drug Screen. Data for the wt1 strain (AID 149);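 note: 0% = growth of vehicle-treated wt1 cultures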; conditions: S. cerevisiae wt1 strain (SPY 50644) growth inhibition, hits give high values
Procedure, shortened: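 Compounds are added to wt1 yeast cultures. Growth is then measured. Inhibition is expressed relative to vehicle-treated controls.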

[12] = NCI Yeast Anticancer Drug Screen. Data for the rad50EPP+ strain (AID 151);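 note: 0% = growth of vehicle-treated control cultures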; conditions: S. cerevisiae rad50 mutant strain, hits give high values
Procedure, shortened: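 Yeast strain carrying rad50 alteration (rad50EPP+) exposed to compounds; growth inhibition measured relative to vehicle-treated controls.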

[13] = NCI Yeast Anticancer Drug Screen. Data for the mgt1 strain (AID 153); conditions: S. cerevisiae mgt1 mutant growth inhibition, hits give high values
Procedure, shortened: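 Yeast mgt1 strain (DNA repair/cell-cycle alteration panel) exposed to compounds; growth inhibition measured relative to vehicle-treated controls.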

[14] = NCI Yeast Anticancer Drug Screen. Data for the rad50 strain (AID 155);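 note: 0% = growth of vehicle-only cultures of the same strain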; conditions: S. cerevisiae rad50 strain growth inhibition, hits give high values
Procedure, shortened: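 Inhibition values express reduced yeast growth in compound-treated cultures relative to vehicle-treated controls.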

[15] = NCI Yeast Anticancer Drug Screen. Data for the rad14 strain (AID 159);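 note: 0% = growth of vehicle-treated control cultures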; conditions: S. cerevisiae rad14 strain growth inhibition, hits give high values
Procedure, shortened: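 A mutant yeast strain defective in DNA damage repair is treated with compound; inhibition of its growth is scored against untreated, vehicle-exposed cultures.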

[16] = at 5.0 µM (retest, dose inferred, filed as 0.5)
[17] = at 50.0 µM (retest, dose inferred, filed as 5.0)

Measured: growth inhibition

c1ccc(-c2nc3cccnc3s2)cc1
inactive: [1]; at 100.0 µM 20% | [2]; [16] -5% | [2]; [17] 18% | [2]; at 50.0 µM 13.6% | [3]; at 1.2 µM 0% | [3]; at 3.7 µM -1% | [3]; at 11.0 µM 0% | [3]; at 33.0 µM -5% | [3]; at 100.0 µM 3% | [4]; [16] -25% | [4]; [17] -19% | [4]; at 50.0 µM 5.55% | [5]; at 1.2 µM -4% | [5]; at 3.7 µM 0% | [5]; [16] 25% | [5]; at 11.0 µM 10% | [5]; at 33.0 µM 10% | [5]; [17] 43% | [5]; at 50.0 µM -2.7% | [5]; at 100.0 µM 14% | [6]; at 1.2 µM -2% | [6]; at 3.7 µM -3% | [6]; at 11.0 µM -3% | [6]; at 33.0 µM -5% | [6]; at 100.0 µM 0% | [7]; at 1.2 µM 2% | [7]; at 3.7 µM 13% | [7]; at 11.0 µM 2% | [7]; at 33.0 µM -2% | [7]; at 100.0 µM 15% | [8]; at 1.2 µM -2% | [8]; at 3.7 µM -3% | [8]; at 11.0 µM -2% | [8]; at 33.0 µM -3% | [8]; at 100.0 µM -9% | [9]; [16] -8% | [9]; [17] 1% | [9]; at 50.0 µM -4.1% | [10]; at 1.2 µM 3% | [10]; at 3.7 µM 2% | [10]; at 11.0 µM -1% | [10]; at 33.0 µM -6% | [10]; at 100.0 µM -15%

Cc1ccc(S(=O)(=O)NC(=O)NC2=NC(C)(C)N(c3ccc(Cl)c(Cl)c3)C(N)=N2)cc1
active: [4]; at 50.0 µM 79.4%
inactive: [11]; at 1.2 µM -2% | [11]; at 3.7 µM 1% | [11]; at 11.0 µM -1% | [11]; at 33.0 µM -1% | [11]; at 100.0 µM -3% | [12]; at 1.2 µM -2% | [12]; at 3.7 µM -3% | [12]; at 11.0 µM -1% | [12]; at 33.0 µM -2% | [12]; at 100.0 µM 4% | [13]; at 1.2 µM 0% | [13]; at 3.7 µM -1% | [13]; at 11.0 µM -4% | [13]; at 33.0 µM 1% | [13]; at 100.0 µM -5% | [14]; at 1.2 µM -2% | [14]; at 3.7 µM -4% | [14]; [16] 7% | [14]; at 11.0 µM -5% | [14]; at 33.0 µM -3% | [14]; [17] 1% | [14]; at 50.0 µM -1.3% | [14]; at 100.0 µM -4% | [1]; at 1.2 µM -2% | [1]; at 3.7 µM 2% | [1]; [16] 1% | [1]; at 11.0 µM 4% | [1]; at 33.0 µM -3% | [1]; [17] -3% | [1]; at 50.0 µM -3.35% | [1]; at 100.0 µM -3% | [15]; at 1.2 µM -1% | [15]; at 3.7 µM 0% | [15]; at 11.0 µM 1% | [15]; at 33.0 µM 1% | [15]; at 100.0 µM 0% | [2]; [16] 6% | [2]; [17] -6% | [2]; at 50.0 µM 4.25% | [3]; at 1.2 µM -9% | [3]; at 3.7 µM -5% | [3]; at 11.0 µM -5% | [3]; at 33.0 µM -1% | [3]; at 100.0 µM -11% | [4]; [16] 1% | [4]; [17] 1% | [5]; at 1.2 µM -2% | [5]; at 3.7 µM -7% | [5]; [16] 1% | [5]; at 11.0 µM -6% | [5]; at 33.0 µM -8% | [5]; [17] -1% | [5]; at 50.0 µM -23.9% | [5]; at 100.0 µM -5% | [7]; at 1.2 µM -1% | [7]; at 3.7 µM 0% | [7]; at 11.0 µM -1% | [7]; at 33.0 µM 1% | [7]; at 100.0 µM -3% | [8]; at 1.2 µM -1% | [8]; at 3.7 µM -2% | [8]; at 11.0 µM -1% | [8]; at 33.0 µM -2% | [8]; at 100.0 µM -2% | [9]; [16] 0% | [9]; [17] 47% | [9]; at 50.0 µM 2.35% | [10]; at 1.2 µM -1% | [10]; at 3.7 µM 2% | [10]; at 11.0 µM 4% | [10]; at 33.0 µM 1% | [10]; at 100.0 µM -1%
